Test results taken from PubChem BioAssay (NCATS).
Results filed as inconclusive are left out. The source made the active and inactive calls. Unless noted, calls come from the whole dose curve; as a rule, active = well fitted curve in the direction sought with a large enough effect; inconclusive = small, poorly fitted or top-dose-only effect, or another doubt; inactive = no such curve, though single readings can be large; an effect the other way counts as inactive or inconclusive.

Legend:
[1] = target: Nuclear receptor subfamily 1 group I member 3 (Homo sapiens) (UniProt Q14994); assay: Primary qHTS for antagonist of constitutive androstane receptor (CAR) against the NCATS DSHEA and TCM libraries (AID 1794836); note: potency is the fitted concentration of half-maximal effect; for activity change, negative = inhibition: series mostly up to about 40 µM
Procedure, shortened: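 HepG2 cells stably carrying hCAR and a CYP2B6 luciferase reporter (2,500 cells/well) attached for 5 h, then received compounds with 48 uM CITCO for 24 h at 37C. ONE-Glo luminescence read antagonism; CellTiter-Fluor (405/540 nm) gave viability.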

[2] = Viability counterscreen for antagonist of constitutive androstane receptor (CAR) against the NCATS DSHEA and TCM libraries (AID 1794837);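 note: compound exposure lasted 24 h before viability reading; 0% is about no effect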
Procedure, shortened: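 Cell viability, CellTiter-Fluor, Ex/Em 405/540 nm, 1 h at 37C. HepG2-CYP2B6-hCAR, 2,500 cells/well; cpds + CITCO 48 uM final (antagonist mode), 24 h, 37C/5% CO2.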

[3] = Viability counterscreen for agonist of constitutive androstane receptor (CAR) against the NCATS DSHEA and TCM libraries (AID 1794838);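 note: HepG2 cells with CYP2B6 reporter and hCAR plus 0.75 µM PK11195 antagonist; 0% is about no effect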
Procedure, shortened: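 Viability by CellTiter-Fluor fluorescence, 405/540 nm, after 1 h at 37C. HepG2-CYP2B6-hCAR cells were exposed 24 h to test substances in presence of 0.75 uM PK11195 (final).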

[4] = HepG2 viability counterscreen (readout 2: ATP content) against the NCATS DSHEA and TCM libraries (AID 1794840); note: 0% is about no effect
Procedure, shortened: (§1)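 1,000 HepG2 cells/well, 4 h attach; compounds ~24 h, 37C/5% CO2. Readout 1: GF-AFC 25 uM final, 30 min, fluorescence 380/510 nm. Readout 2: CellTiter-Glo, 30 min RT, luminescence.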

[5] = HepG2 viability counterscreen (readout 1: protease activity) against the NCATS DSHEA and TCM libraries (AID 1794841);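 note: cells exposed to compounds for about 24 h before the protease read; 0% is about no effect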
Procedure, shortened: as §1

[6] = target: Cytochrome P450 3A4 (Homo sapiens) (UniProt P08684); assay: qHTS for inhibitors of CYP3A4 against the NCATS DSHEA and TCM libraries (AID 1919971); note: potency is the fitted concentration of half-maximal effect;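 for activity change, negative = inhibition: % is set by controls: 0 for no effect and ±100 for the full control effect; inhibition lowers luminescence from luciferin made by CYP3A4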
Procedure, shortened: (§2)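 Concentration-response screening with isoform-matched pro-luciferin substrates. The CYP reaction was initiated by NADPH regenerating solution and ran 30-45 min in darkness at room temperature.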

[7] = target: Cytochrome P450 2D6 (Homo sapiens) (UniProt P10635); assay: qHTS for inhibitors of CYP2D6 against the NCATS DSHEA and TCM libraries (AID 1919972); note: potency is the fitted concentration of half-maximal effect; for activity change, negative = inhibition: % is set by controls: 0 for no effect and ±100 for the full control effect
Procedure, shortened: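 CYP2D6 enzyme with pro-luciferin substrate in manufacturer buffer (typically 100 mM KPO4), preincubated 15 min RT with substances (most at 19.5 nM upward); NADPH regeneration system (1x) started 30–45 min RT reaction; P450-Glo luminescence read after 30 min; quinidine as intraplate control.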

[8] = target: Cytochrome P450 2C9 (Homo sapiens) (UniProt P11712); assay: qHTS for inhibitors of CYP2C9 against the NCATS DSHEA and TCM libraries (AID 1919973); note: potency is the fitted concentration of half-maximal effect;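 for activity change, negative = inhibition: luminogenic pro-luciferin CYP2C9 substrate turned into luciferin with NADPH regeneration; series mostly up to about 34 µM; % is set by controls: 0 for no effect and ±100 for the full control effect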
Procedure, shortened: as §2

[9] = target: Cytochrome P450 2C19 (Homo sapiens) (UniProt P33261); assay: qHTS for inhibitors of CYP2C19 against the NCATS DSHEA and TCM libraries (AID 1919974);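 note: luminescence from luciferin released by CYP2C19 oxidation of a pro-luciferin substrate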; note: potency is the fitted concentration of half-maximal effect; for activity change, negative = inhibition: % is set by controls: 0 for no effect and ±100 for the full control effect
Procedure, shortened: as §2

[10] = KB-3-1 P-gp reporter qHTS against the NCATS DSHEA and TCM libraries (AID 1919975); note: 0% is about no effect
Procedure, shortened: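 CellTiter-Glo luminescence viability readout; KB-3-1 parental cells, 500/well, attached ~4 h, then compound for ~72 h, 37C, 5% CO2. Bortezomib intraplate control.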

[11] = KB-8-5-11 P-gp reporter qHTS against the NCATS DSHEA and TCM libraries (AID 1919977); note: 0% is about no effect
Procedure, shortened: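 CellTiter-Glo luminescence after ~72 h exposure at 37C gave viability of KB-8-5-11 cells, the P-gp-overexpressing subline. Substances were titrated; colchicine was omitted from assay medium.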

[12] = qHTS Counterscreen for compound interference against the NCATS DSHEA and TCM libraries (AID 1919978); settings: firefly luciferase detection reagent interference, luminescence;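 note: compounds preincubated with 1 µM D-luciferin or buffer before detection reagent; % of control where 0% means no effect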
Procedure, shortened: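 Luminescence counterscreen for detection-kit interference: compounds at 19.5 nM–39.8 uM final, 15 min RT with 1 uM D-luciferin or buffer only; detection reagent added, 30 min RT, then read.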

[13] = Dual reporter qHTS for agonist of Pregnane X Receptor (hPXR) against the NCATS DSHEA and TCM libraries: Fluorescence readout (AID 1920058); note: 0% is about no effect
Procedure, shortened: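 Cells were plated at 2000 per well and allowed to attach for 5 h. Test substances were pinned in and incubated roughly 24 h. CellTiter-Fluor was then added and fluorescence measured after 1 h.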

[14] = target: Nuclear receptor subfamily 1 group I member 2 (Homo sapiens) (UniProt O75469); assay: Dual reporter qHTS for agonist of Pregnane X Receptor (hPXR) against the NCATS DSHEA and TCM libraries: Luminescence readout (AID 1920059); note: potency is the fitted concentration of half-maximal effect
Procedure, shortened: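 hPXR-LucHepG2 cells in phenol red-free DMEM with 5% charcoal-stripped FBS, 2000 cells/well, attached 5 h, then exposed 24 h at 37C to compounds; rifampicin as positive agonist control (2.8 nM–92 uM). Luciferase luminescence read.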

[15] = target: Nuclear receptor subfamily 1 group I member 2 (Homo sapiens) (UniProt O75469); assay: Dual reporter qHTS for antagonist of Pregnane X Receptor (hPXR) against the NCATS DSHEA and TCM libraries: Luminescence Readout (AID 1920060);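 note: HepG2 cells carrying hPXR luciferase reporter stimulated with rifampicin at 2 µM; 0% is about no effect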
Procedure, shortened: (§3)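 HepG2 hPXR-Luc, 2000 cells/well, charcoal-stripped FBS medium; 5 h attach; RIF 2 uM final; 24 h 37C/5% CO2; CellTiter-Fluor 1 h, fluor 405/540; ONE-Glo 30 min RT, lum.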

[16] = Dual reporter qHTS for antagonist of Pregnane X Receptor (hPXR) against the NCATS DSHEA and TCM libraries: Fluorescence Readout (AID 1920061); note: 0% is about no effect
Procedure, shortened: as §3

[17] = target: Peroxisome proliferator-activated receptor delta (Homo sapiens) (UniProt Q03181); assay: qHTS assay for small molecule agonists of peroxisome proliferator-activated receptor delta signaling (AID 588534; calls by dose curve;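 note: 0% = DMSO basal wells and 100% = positive control agonist at 10 µM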)
Procedure, shortened: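 Agonist-mode qHTS; reporter cells, 5 hrs 37 C pre-incubation; compound titration, 18 hrs 37 C; CCF4 dye, 2 hrs RT; fluorescence read. EC50/efficacy via Hill fit.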

[18] = NCATS anti-infectives library activity on HEK293 viability as a counter-qHTS vs the C. elegans viability qHTS (AID 1745854);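 note: HEK293 cells exposed to compounds for 24 hr before the viability read; % is set by controls: 0 for no effect and ±100 for the full control effect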
Procedure, shortened: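 Counter-screen for cytotoxicity: HEK293, 24 hr, 37C, compounds up to 41.7 uM final (a dilution series, 1:5). Readout CellTiter-Glo luminescence, 10 min RT. Digitonin control, 83.3 uM final.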

[19] = NCATS anti-infectives library activity on the primary C. elegans qHTS viability assay (AID 1745855; calls by dose curve)
Procedure, shortened: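 GFP read-out by 488 nm laser cytometry at day 0, 3 and 7, gated on object perimeter, area and peak intensity, scored viability of PE254-GFP-FLuc worms exposed to compound in S medium with bacterial capsules at 21 °C.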

Nuclear receptor subfamily 1 group I member 2 (Homo sapiens), sequence (O75469 whole entry, looked up): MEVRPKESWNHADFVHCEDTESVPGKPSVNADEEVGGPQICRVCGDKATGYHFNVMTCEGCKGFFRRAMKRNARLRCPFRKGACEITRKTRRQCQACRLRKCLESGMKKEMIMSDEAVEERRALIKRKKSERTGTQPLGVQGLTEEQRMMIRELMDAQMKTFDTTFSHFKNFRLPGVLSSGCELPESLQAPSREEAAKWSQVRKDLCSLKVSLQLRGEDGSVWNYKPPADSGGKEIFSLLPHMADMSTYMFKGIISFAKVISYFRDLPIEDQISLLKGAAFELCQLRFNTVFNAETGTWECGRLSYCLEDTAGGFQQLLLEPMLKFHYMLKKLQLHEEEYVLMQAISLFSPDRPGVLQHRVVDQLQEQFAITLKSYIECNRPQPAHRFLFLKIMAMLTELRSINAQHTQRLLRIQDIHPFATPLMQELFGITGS
Nuclear receptor subfamily 1 group I member 3 (Homo sapiens), sequence (Q14994 whole entry, looked up): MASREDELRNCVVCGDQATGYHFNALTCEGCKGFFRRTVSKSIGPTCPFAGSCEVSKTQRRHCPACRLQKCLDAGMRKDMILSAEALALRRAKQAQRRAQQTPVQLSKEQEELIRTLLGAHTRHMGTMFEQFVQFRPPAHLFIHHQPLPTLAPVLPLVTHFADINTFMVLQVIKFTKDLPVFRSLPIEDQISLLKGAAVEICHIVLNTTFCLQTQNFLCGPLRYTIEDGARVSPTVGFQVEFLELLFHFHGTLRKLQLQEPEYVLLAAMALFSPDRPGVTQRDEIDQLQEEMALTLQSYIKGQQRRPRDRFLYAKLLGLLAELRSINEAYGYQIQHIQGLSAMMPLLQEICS
Cytochrome P450 2D6 (Homo sapiens), sequence (P10635 whole entry, looked up): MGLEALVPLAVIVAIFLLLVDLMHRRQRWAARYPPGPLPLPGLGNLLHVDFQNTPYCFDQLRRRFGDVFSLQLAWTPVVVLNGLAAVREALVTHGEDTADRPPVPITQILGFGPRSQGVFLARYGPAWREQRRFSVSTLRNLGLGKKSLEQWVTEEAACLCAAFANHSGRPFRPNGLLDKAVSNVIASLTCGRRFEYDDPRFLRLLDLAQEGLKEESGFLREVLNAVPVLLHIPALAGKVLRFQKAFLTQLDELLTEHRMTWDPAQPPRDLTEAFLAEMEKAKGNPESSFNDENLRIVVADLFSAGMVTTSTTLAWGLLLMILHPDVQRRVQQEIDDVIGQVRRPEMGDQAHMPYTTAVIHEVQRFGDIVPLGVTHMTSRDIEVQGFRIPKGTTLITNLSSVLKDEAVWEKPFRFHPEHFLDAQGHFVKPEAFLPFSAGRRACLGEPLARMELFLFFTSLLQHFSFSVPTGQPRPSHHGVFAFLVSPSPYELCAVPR
Cytochrome P450 2C19 (Homo sapiens), sequence (P33261 whole entry, looked up): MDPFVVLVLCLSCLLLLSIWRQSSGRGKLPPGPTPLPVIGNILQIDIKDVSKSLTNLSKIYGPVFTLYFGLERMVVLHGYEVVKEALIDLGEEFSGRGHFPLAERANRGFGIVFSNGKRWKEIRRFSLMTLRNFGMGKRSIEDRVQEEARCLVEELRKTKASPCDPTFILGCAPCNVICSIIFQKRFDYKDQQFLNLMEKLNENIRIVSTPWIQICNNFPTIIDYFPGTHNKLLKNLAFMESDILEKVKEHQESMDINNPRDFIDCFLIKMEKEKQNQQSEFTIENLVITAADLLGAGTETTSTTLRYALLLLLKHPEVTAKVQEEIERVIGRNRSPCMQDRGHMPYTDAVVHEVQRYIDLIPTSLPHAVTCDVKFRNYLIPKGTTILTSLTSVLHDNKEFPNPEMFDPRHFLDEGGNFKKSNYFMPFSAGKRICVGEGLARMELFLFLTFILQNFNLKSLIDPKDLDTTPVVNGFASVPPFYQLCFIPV
Cytochrome P450 3A4 (Homo sapiens), sequence (P08684 whole entry, looked up, canonical isoform): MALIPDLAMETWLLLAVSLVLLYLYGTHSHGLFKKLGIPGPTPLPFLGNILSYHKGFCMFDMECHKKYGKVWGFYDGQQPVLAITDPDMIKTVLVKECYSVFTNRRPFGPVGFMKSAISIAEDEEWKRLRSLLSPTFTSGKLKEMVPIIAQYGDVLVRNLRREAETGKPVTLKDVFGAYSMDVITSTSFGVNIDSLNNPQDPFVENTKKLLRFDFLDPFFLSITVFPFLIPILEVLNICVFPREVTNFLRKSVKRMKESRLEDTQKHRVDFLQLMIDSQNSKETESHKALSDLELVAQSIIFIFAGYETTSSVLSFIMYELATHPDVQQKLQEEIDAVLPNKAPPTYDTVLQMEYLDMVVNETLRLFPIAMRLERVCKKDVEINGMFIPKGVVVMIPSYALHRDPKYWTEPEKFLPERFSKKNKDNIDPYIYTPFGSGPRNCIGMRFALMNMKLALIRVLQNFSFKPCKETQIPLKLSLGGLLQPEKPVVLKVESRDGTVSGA
Cytochrome P450 2C9 (Homo sapiens), sequence (P11712 whole entry, looked up): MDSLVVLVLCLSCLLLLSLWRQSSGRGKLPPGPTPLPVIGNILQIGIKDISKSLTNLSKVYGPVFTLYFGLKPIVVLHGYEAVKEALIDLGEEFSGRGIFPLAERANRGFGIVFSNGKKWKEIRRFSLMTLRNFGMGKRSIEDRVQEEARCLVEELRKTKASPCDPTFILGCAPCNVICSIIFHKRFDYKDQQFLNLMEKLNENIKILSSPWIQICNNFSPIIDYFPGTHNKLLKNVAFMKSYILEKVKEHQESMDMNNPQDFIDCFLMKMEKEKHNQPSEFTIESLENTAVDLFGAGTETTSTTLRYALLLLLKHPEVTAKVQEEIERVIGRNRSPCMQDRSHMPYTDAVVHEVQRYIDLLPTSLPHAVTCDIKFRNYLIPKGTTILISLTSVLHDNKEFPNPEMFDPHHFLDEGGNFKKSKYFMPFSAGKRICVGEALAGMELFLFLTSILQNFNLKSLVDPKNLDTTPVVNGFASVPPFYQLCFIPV
Peroxisome proliferator-activated receptor delta (Homo sapiens), sequence (Q03181 whole entry, looked up): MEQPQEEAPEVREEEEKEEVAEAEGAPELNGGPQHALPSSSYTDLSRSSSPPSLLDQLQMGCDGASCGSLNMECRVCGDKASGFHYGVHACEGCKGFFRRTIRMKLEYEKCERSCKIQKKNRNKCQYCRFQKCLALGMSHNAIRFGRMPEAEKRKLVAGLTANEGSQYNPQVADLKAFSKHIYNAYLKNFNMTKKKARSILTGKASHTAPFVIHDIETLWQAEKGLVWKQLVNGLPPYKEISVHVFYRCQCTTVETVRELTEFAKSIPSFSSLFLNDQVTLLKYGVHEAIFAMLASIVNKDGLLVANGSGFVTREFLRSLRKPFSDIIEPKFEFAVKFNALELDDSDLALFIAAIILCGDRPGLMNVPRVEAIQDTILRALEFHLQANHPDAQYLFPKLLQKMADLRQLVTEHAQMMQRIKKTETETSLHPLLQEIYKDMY

COC(=O)C1=CO[C@@H](C)[C@@H]2CN3CC[C@@]4(C(=O)Nc5ccccc54)[C@@H]3CC12 (some centres undefined)
active: Potency [6] 14.1 µM | Potency [14] 10 µM
inactive: Potency [1] | outcome [2] | outcome [3] | outcome [4] | outcome [5] | Potency [7] | Potency [8] | Potency [9] | outcome [10] | Potency [11] | max response [12] 3.44% | outcome [13] | outcome [15] | outcome [16]

O=C(OCC1=C[C@@H](O)[C@@H]2C=CO[C@@H](O[C@@H]3O[C@H](CO)[C@@H](O)[C@H](O)[C@H]3O)[C@H]12)c1ccc(O)cc1
inactive: Potency [1] | Potency [11]

CC(C)=CCC[C@](C)(O[C@@H]1O[C@H](CO[C@@H]2O[C@H](CO)[C@@H](O)[C@H](O)[C@H]2O)[C@@H](O)[C@H](O)[C@H]1O)C1CC[C@]2(C)[C@@H]1[C@H](O)CC1[C@@]3(C)CC[C@H](O[C@@H]4O[C@H](CO)[C@@H](O)[C@H](O)[C@H]4O[C@@H]4O[C@H](CO)[C@@H](O)[C@H](O)[C@H]4O)C(C)(C)[C@@H]3CC[C@]12C (some centres undefined)
inactive: activity change, negative = inhibition [1] -31.6% [at 8.32 µM] | activity change, negative = inhibition [11] 14.6% [at 5.42 µM]

C=C(C)C1CC=C(C)C(O)C1 (centres undefined)
inactive: outcome [17] | Potency [1] | Potency [11]

CCCCCCCCC/C=C/C(=O)CCc1ccc(O)c(OC)c1
inactive: Potency [1] | Potency [11]

COc1ccc(/C=C/c2cc(OC)cc(=O)o2)cc1
inactive: Potency [1] | Potency [11]

O=C(OC[C@H]1O[C@@H](OC(=O)c2cc(O)c(O)c(O)c2)[C@H](OC(=O)c2cc(O)c(O)c(O)c2)[C@@H](OC(=O)c2cc(O)c(O)c(O)c2)[C@@H]1O)c1cc(O)c(O)c(O)c1
inactive: Potency [1] | Potency [11]

O=c1cc(-c2ccc(O)c(O)c2)oc2cc(O[C@@H]3O[C@@H](CO)[C@@H](O)[C@@H](O)[C@H]3O)cc(O)c12
inactive: Potency [1] | Potency [11]

COC(=O)C1=CO[C@@H](C)[C@H]2CN3CCc4c([nH]c5ccccc45)[C@@H]3C[C@H]12
inactive: Potency [1] | Potency [11]

CCCCCCCCCCCCCCCCCCCC(=O)O
inactive: Potency [1] | outcome [2] | outcome [3] | outcome [4] | outcome [5] | Potency [6] | Potency [7] | outcome [10] | Potency [11] | max response [12] 0.104% | outcome [13] | Potency [14] | outcome [15] | outcome [16]
active: Potency [8] 15.8 µM

CC[C@H]1CN2CCc3cc(OC)c(OC)cc3[C@@H]2C[C@@H]1C[C@H]1NCCc2cc(O)c(OC)cc21
inactive: Potency [18] | Potency [19]

CC12CC3(O)OC(O1)C1(COC(=O)c4ccc(O)cc4)C3CC21OC1OC(CO)C(O)C(O)C1O (centres undefined)
inactive: Potency [1] | Potency [11]

COc1cc2c(cc1O)CC1NCCc3cc(OC)c(OC)c-2c31 (centres undefined)
inactive: Potency [1] | outcome [2] | outcome [3] | outcome [4] | outcome [5] | outcome [10] | Potency [11] | max response [12] -2.18% | outcome [13] | Potency [14] | outcome [15] | outcome [16]
active: Potency [7] 6.31 µM

C=C(C)C(CC=C(C)C)CC12CC(CC=C(C)C)C(C)(C)C(CC=C(C)C)(C(=O)/C(=C(\O)c3ccc(O)c(O)c3)C1=O)C2=O (centres undefined)
inactive: Potency [1]

CC(C)(O)[C@@H]1CC[C@](C)([C@H]2[C@@H](O)C[C@@]3(C)[C@@H]4C[C@H](O)[C@H]5C(C)(C)[C@@H](O[C@@H]6OC[C@@H](O)[C@H](O)[C@H]6O[C@@H]6O[C@H](CO)[C@@H](O)[C@H](O)[C@H]6O)CC[C@@]56C[C@@]46CC[C@]23C)O1
inactive: Potency [1] | Potency [11]

Cc1ccc(O)c(O)c1
inactive: Potency [1]

O=C(OC[C@H]1O[C@@H](OC(=O)c2cc(O)c(O)c(O)c2)[C@H](OC(=O)c2cc(O)c(O)c(O)c2)[C@@H](OC(=O)c2cc(O)c(O)c(O)c2)[C@@H]1OC(=O)c1cc(O)c(O)c(O)c1)c1cc(O)c(O)c(O)c1
inactive: Potency [1] | Potency [11]

CC[C@@H]1CN2CC[C@]3(C(=O)Nc4ccccc43)[C@@H]2C[C@@H]1/C(=C\OC)C(=O)OC
inactive: outcome [2] | outcome [3] | outcome [4] | outcome [5] | Potency [7] | outcome [10] | Potency [11] | max response [12] -3.13% | outcome [13] | outcome [15] | outcome [16]
active: Potency [1] 3.98 µM | Potency [9] 11.2 µM
